Consider 14 compounds from PubChem BioAssay (NCI).

This is part of a sample that, as a whole, favours compounds with a hit. Of some 83,000 tested, about 20% had one in any assay.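 Single-dose data. Exposure time 48 hours. Values below 10 considered active.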 Values without a mark were called inactive. Active and inactive are the calls of the source.

The assay relates to MDA-MB-468 breast. The assay can be described thus: NCI-60 one-dose screen, 48 h (100 = growth as untreated, 0 = no growth, -100 = all killed). Particulars: 10 µM unless noted.
With `O=C(c1ccc(Nc2nccc(NCCCCNc3ccnc4cc(Cl)ccc34)n2)cc1)N1CCCCC1`, the growth was -25.3% (active).
As for `CC(O)CN(CCO)CCN(CCO)CC(C)O` (centres undefined), the figure is 94.8%.
Regarding `COc1c(B(O)O)cccc1-c1nc2ccc3[nH]ncc3c2c2c1CCCC2`, the growth is 34%.
On to `CSc1nc2c(c(=O)[nH]1)C1(C(=O)Nc3ccccc31)c1c(nc(SC)[nH]c1=O)N2`, for which the growth is 93.1%.
Take `COc1ccc2nc3cc(Cl)ccc3c(N3CCN(c4nccc(Nc5ccc(Cl)cc5)n4)CC3)c2c1`: the growth was 82.8%.
As for `Cc1ccc(C(=O)c2ccc(CC(=O)N/N=C/c3cccc(O)c3O)n2C)cc1`, the growth is 54.9%.
With `C=CCSc1n[nH]c(-c2cccs2)n1`, the growth is 95.6%.
To `COc1cc(/C=C2\C=C(c3ccccc3)N(CCc3ccccc3)C2=O)cc(OC)c1OC` belongs 89.2%.
As for `COc1cc(C(=O)NNC(=O)c2ccc(NC(=O)CCl)cc2)cc(OC)c1OC`, the figure is 70.3%; as for `C=CC[n+]1c(/C=C2\Sc3ccccc3N2C)sc(-c2ccccc2)c1-c1ccccc1`, 1.16% (active).
To `O=C(CSc1nc2ccccc2c(=O)n1-c1ccc(Cl)c(Cl)c1)Nc1ccc(S(=O)(=O)Nc2ccc(Cl)nn2)cc1` belongs 116%; to `NC1C2CCC1CN(c1cnc(C(=O)Nc3cc(F)cc4cccnc34)cn1)C2` (centres undefined), -4.02% (active); to `COc1cc2c(cc1-c1c(C)noc1C)ncc1nc(C3CCCCC3)n([C@@H](C)COC(F)F)c12`, 32.6%.
`Cc1onc(-c2c(F)cccc2Cl)c1-c1ncc(-c2ccc(Br)cc2)o1`: the growth is 28.4%.
